Laboratory results published in the supplement of paper PMC6555819.

What follows are sequences tested on LXRb:RXRa (NR concentration 270 nM, RXRa partner concentration 90 nM) (assay: PBM binding z-score (relative to random genomic background probes); higher = stronger binding; sequences stand for … in GC…GCGATTGACAGCGTAGAATGAAGG).
Procedure: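 Protein-binding microarray (Agilent 4x180K custom design, double-stranded 60-nt probes: 5' GC cap, 34-nt variable region, 24-nt constant primer region; full probe sequence given). Purified or IVT nuclear receptor:RXRα heterodimers (3:1 NR:RXRα, mostly 270:90 nM) or homodimers were incubated for 1 h in PBS with 2% milk and no ligand, then detected with Alexa488 antibodies. Fluorescence from o1-orientation probes (~5 replicates averaged) was converted to z-scores against 500 random hg19 background probes. Variable regions are seed direct-repeat (DR0–DR5) sites, all their single-nucleotide variants and half-site ablations.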

Sequence | PBM binding z-score
TATCAAAGTTCAAAGGTAACGTAAGTATCCACAC | 4.98
CACACTAGGTCACAGAGGTCAAAGTCCGTGCGTA | 6.24
TAGCCTAGGTCACATCGGGCCAGTATACGCTATA | 2.29
TAGCCTAAGTCATGCGGGCCAGTATAGTGTCGGC | -0.501
CGTCCAAGGTTAAGGTCAGTGAAAGAGACTCGAA | 2.62
TAGCCTAGGTCATGCGGGACAGTATAGTGTCGGC | 1.88
CCGAGTTGGTCAAGGTCACACACGCTATAGGTAC | 3.66
GCTGCTAGGTCAACTGATGGTCATCTAAAGCTCG | 2.18
CAAACCAGGTCAAGAGGTCAAAGTCCGCTTCCCG | 5.73
ATATGTAGGTTAGCTGAGGTCATTCAGACTAGGC | 4.72
CGTCAAAGGTCAGCAGGTCAGTGAAAGCGACGTG | 4.97
AAAACAGGGTCATCGTAGGCCAGAGTACGCACAG | 4.8
TCTTGTAGATCAACAGGAGGTTAATAAAGATCGA | 1.49
ATCGAAAGGTCCAAGGTGAGTATACCCACCCGAA | 0.126
TAGCCTAGGGCATTCAGGGGCCAGTATAGAAAGC | -0.231
CGAACGAGGTCATTGACAGGACAGTGAATAGTAA | 5.01
TCTTGTAGGTCAATAGAGGTTAAGAAAGTGCGCT | 5.11
CGAACTAGGTCATTGACAGGACAATGAATAGTAA | 2.47
CGAACTACGTCATCCAGGACAGTGAATACATTGA | -0.00555
CGTCCAAGGACAATGCTAGGTCAGTGAAAGCATT | -0.0607

Sequence | PBM binding z-score
CCTTACGGGTCAAGGTTATAGCCCGGGTGGTACG | 2.84
AGAATGAGGTCATTAAGATCAGGGAATTGCGGTC | 4.71
CCTAGTTGGTCAAGGTCACATACGCTATAGGTAC | 3.56
TCTGCTAGGTCAACGATGGTCAGTTAATCTGCTA | 1.72
CCTTACGGGTCACTCCAGGTTATATCATCGGAGT | 5.38
CAAACTAGGTCACAGTGGTCAAAGTCCGTGCGTA | 2.4
CCTACTGGGCCTAAGGTCATTGATTCCAATGCTC | 3.36
CCTACTGGGCCATTCAGAGGGCATTGATCATATG | -0.224
TACCCTAGGTCATTCAGGGGCCAGTATAGAAAGC | 4.5
GCTTACGGGTCCAAGGTTATAGCATGAATAGAAT | 0.855
ACTTACGGGTCTACGAGGTTATAGCACGCGTATA | 0.819
GATATAGGGTCAGCTAGAGGCCAGAGTATGGAAA | 2.77
AGAATGAGGTTAAGTTCAGGGAAACAGAATACAT | 2.78
CCTTACGGGTCACGAGGTCATAGCACGACGAGCG | 5.05
ACTCGGAGGACAAAGGTCAGGGCTACGCCAGTGA | 3.29
CGTCAAAGTTCAACTAAGGTTACGTAAAGCACGC | 5.4
TCTCGGAGGACACAAAGGTCAGAGCTTTCCAGAG | 3.15
CGTCTAAGGTCATAGGAGGTCAGTGAAGACAGAT | 6.9
CGAACGAGGTCATCCAGGACAGTGAATACATTGA | 5.42
TGTCAAAGTTCAAAGGTGACGTAAGTATCCACAC | 5.06
